Source: PubChem
A selection: hits, their analogues and other compounds. The true share with any hit is near 11%.
3T3 cytotox = Cytotoxic Profiling in NIH 3T3 Cell Line of Diverse Libraries Using Quantitative High-Throughput Screening. actives 4.3% (n = 94,000). AID 1345082, 2018. NIH 3T3 viability, CellTiter-Glo ATP luminescence, 48-72 h. Potency, µM (series often up to 96.7 µM), most hits filed as inhibitors; further: nearly all actives have a fitted effect of over 55% in size
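Viability of NIH 3T3 cells after 48 or 72 hr compound treatment at 37 °C was assessed by CellTiter-Glo, with luminescence imaged following a 10 min room-temperature step.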
HEK cytotox = Cytotoxic Profiling in HEK 293 Cell Line of Diverse Libraries Using Quantitative High-Throughput Screening | Potency, µM (series often up to 115 µM), most hits filed as inhibitors | HEK 293 viability, ATP luminescence (CellTiter-Glo), 48-72 h | AID 1345083, 2018 | actives 6.6% (n = 94,000); further: nearly all actives have a fitted effect of over 60% in size
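Cytotoxicity was scored by loss of ATP-coupled luminescence (CellTiter-Glo) in HEK 293 cells. Compound treatment ran 48 or 72 hr at 37 degree Celsius, 5% CO2, 95% humidity.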
Luciferase inh = Firefly luciferase inhibition profiling of diverse chemical library using quantitative high-throughput screening; actives 2.5% (n = 76,000); purified P. pyralis luciferase, luminescence, biochemical; Potency, µM (titrated, usually from 115 µM), hits mostly inhibitors; further: nearly all actives have a fitted effect of over 65% in size
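Luminescence read by CCD imager after adding enzyme (10nM final) to wells holding compound, titrated in qHTS. Substrates 10uM each D-luciferin and ATP; buffer 50mM Tris acetate pH 7.5, 10mM Mg acetate, Tween-20, BSA.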
NPR1 antag = Natriuretic polypeptide receptor (hNpr1) antagonism - Primary qHTS. Atrial natriuretic peptide receptor 1 (Homo sapiens), P16066. HEK293 hNpr1 GloSensor cGMP, ANP-stimulated luminescence. Potency, µM (top dose mostly 46.3 µM), actives largely listed as inhibitors. actives 1.6% (n = 76,000); calls by dose curve; further: nearly all actives have a fitted effect of over 60% in size
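Compound pre-incubated 30 min at room temperature on GloSensor-loaded HEK293 cells stably carrying hNpr1 and the pGS-40F cGMP biosensor. Stimulation uses hNppA at 0.1 nM final; luminescence is taken at baseline and 20 min post-agonist.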
A number is an active result; 0 = inactive; ? = inconclusive; - = no result shown. Unless noted, the call rests on the fitted dose curve; in most records, active means well fitted curve in the direction sought with a large enough effect; inconclusive means small, poorly fitted or top-dose-only effect, or another doubt; inactive means no such curve, though single readings can be large; an effect the other way counts as inactive or inconclusive.

SMILES | 3T3 cytotox | HEK cytotox | Luciferase inh | NPR1 antag
O=C1NCc2ccccc2CC12CCN(Cc1ccc(Cl)cc1)CC2 | 0 | ? | - | -
COc1cccc(C(=O)N(C)Cc2ccccc2C(F)(F)F)c1 | ? | 100µM | 0 | 0
Fc1ccc(CNC[C@H]2Cn3cc(-c4ccccc4)nc3CO2)cc1 | ? | ? | 0 | 0
O=C(NC1CCCCC1)C1CCCCN1Cc1ccc(-c2ccsc2)cc1 (centres undefined) | 0 | 39.8µM | - | -
O=C(NC1CCCCCC1)c1nc2sccn2c1-c1cccc(C(F)(F)F)c1 | ? | 0 | - | -
O=C(NCc1ccc(C(F)(F)F)cc1F)[C@H]1CCC[C@@H](O)C1 | 0 | 0 | 0 | 0
CCc1nc2c(c(-c3ccc(Cl)cc3)n1)CCN(Cc1ccc(NC(C)=O)cc1)CC2 | 0 | ? | 0 | 0
Cc1ccccc1N1CCN(C(=O)c2cc3cn(C4CC4)cc3s2)CC1 | ? | 79µM | 0 | 0
COc1cccc(OCc2nc3c(n2Cc2ccccc2)C(=O)N(Cc2cccc(Cl)c2)CCN3)c1 | ? | 25µM | 0 | 0
CCN1CCN(C(=O)C2CCCN2C(=O)c2cccc(-c3cccc(OC)c3)c2)CC1 (centres undefined) | 0 | 0 | - | -
Cn1ccc2c(C(=O)NCc3cccnc3)nc(-c3ccccc3C#N)cc21 | 25µM | 0 | 0 | 0
CCCc1cc(N2CCC(N3CC(Oc4ccccc4F)C3)CC2)nc(C)n1 | ? | ? | 0 | 0
O=S(=O)(CCNc1cc(C2CC(O)C2)ncn1)c1ccc(F)cc1 (centres undefined) | 0 | 0 | 0 | 0
COCCNC(=O)C1(C)CN(C)Cc2ccc(Nc3ccccc3)nc21 (centres undefined) | 0 | ? | 0 | 0
COc1cccc(C(=O)N2C[C@@H](Oc3ccccc3)C[C@@H]2C(=O)N2CCOCC2)c1 | 0 | 0 | 0 | 0
N#Cc1ccccc1CN1CCNc2nc(CNCc3cnccn3)n(Cc3ccccc3)c2C1=O | ? | 0 | 0 | 0
COc1ccc(-c2ccc3nc(-c4ccc(C)c(F)c4)oc3c2)c(OC)c1OC | 0 | 0 | ? | 0
COc1ccc(C(=O)NC2CCN(Cc3cccc(-c4cccc(C)c4)c3)CC2)cc1 | ? | 35.5µM | - | -
O=C(NC1CC1)c1nc(-c2cc(Cl)cc(Cl)c2)c2ccccn12 | 0 | ? | 0 | 0
c1ccc(COc2ccc(CN3CCN(C4CCNC4)CC3)cc2)cc1 (centres undefined) | 45µM | ? | ? | 0
COc1cccc(-c2ccc3onc(C)c3n2)c1 | ? | ? | ? | 0
CN(C(=O)[C@@H]1C[C@@H](c2ccc(F)cc2)N([S+](=O)([O-])c2ccccc2)C1)c1ccccc1 | 35µM | ? | 0 | 0
COc1ccccc1CN1CCNc2cnc(Oc3ccccc3)cc2C1 | ? | ? | 0 | 0
CN1CCCCCCN(C(=O)c2nccc3ccccc23)[C@H]2CCC[C@H]2C1=O | 0 | 0 | 0 | 0
COc1cccc(CNC(=O)c2cnc3cc(C)nn3c2)c1 | 0 | 0 | - | -
SMILES | 3T3 cytotox | HEK cytotox | Luciferase inh | NPR1 antag
Cc1ccccc1C(=O)N1CCC(CCC(=O)NCCC(C)C)CC1 | 0 | 0 | ? | 0
Cc1nc(CN2C(=O)OC3(CCN(C(=O)c4cccnc4)CC3)C2(C)c2ccccc2)cs1 (centres undefined) | 44.7µM | 0 | 0 | 0
COCC1CN(C)CC12CCN(C(=O)c1cc3ccccc3[nH]1)CC2 (centres undefined) | 0 | 89µM | ? | 0
Cc1oc2ccn(Cc3ccccc3F)c(=O)c2c1C(=O)NCc1cc(F)cc(F)c1 | ? | 35µM | 0 | 0
c1cncc(CN2CCC[C@H]2c2nc(-c3ccnc(N4CCCC4)c3)no2)c1 | ? | ? | 0 | 0
Cc1ccc(NC(=O)C2CCN(c3cc(C(F)(F)F)ncn3)CC2)c(C)c1 | 0 | ? | 0 | ?
Cc1cccc(-c2nc3cc4c(cc3cc2CN2CCC[C@H]2C(N)=O)OCO4)c1 | ? | ? | 0 | 0
O[C@H]1[C@H](NCC2CCCCC2)[C@H]2CO[C@H](O2)[C@@H]1Sc1ccccc1 | ? | ? | 0 | 0
O=C(C1CC1)N1CCc2nc(-c3ccc(Cl)cc3)nc(-c3ccccc3)c2C1 | ? | 39.8µM | 0 | 0
Cc1ccc(CN(C(=O)c2ccco2)c2ccc(CC(=O)NCc3ccccc3)cc2)cc1 | ? | 35µM | 0 | 0
NCc1ccc(-c2ccccn2)cc1 | 0 | 0 | - | -
CCc1ccccc1NC(=O)Cn1c(N2CCOCC2)nc(COC)cc1=O | 0 | 0 | 0 | 0
CCOc1ccccc1NC(=O)c1cc2c(N3CCSCC3)nc(C)cn2n1 | ? | 35µM | 0 | 0
Cc1nn(-c2ccccc2[N+](=O)[O-])c(C)c1[C@@H]1C=C[C@@H](NCc2ccc(F)cc2)C1 | 89µM | 100µM | ? | 0
O=C(c1ccc(Cl)cc1)N1CCN(C(=O)c2nnn3c2COC(c2ccccc2)C3)CC1 (centres undefined) | 0 | ? | 0 | 0
COc1ccccc1NC(=O)c1cc2c(n1C)CCN(Cc1ccc(F)cc1)C2 | ? | 31.6µM | 15.8µM | 0
COc1cc(F)ccc1-c1cc(-c2c(C)noc2C)c2cncn2c1 | ? | 63µM | 0 | 0
Cc1nc(-c2ccc(OC3CCN(C(=O)c4nn(C)c5ccccc45)C3)cc2)no1 (centres undefined) | ? | 45µM | 0 | 0
C[C@H]1[C@@H]2[C@H]3OC(=O)[C@H](C)C3CC[C@@]2(C)CC[C@@H]1NC(=O)c1ccncc1 (some centres undefined) | 0 | 0 | 0 | 0
O=C(C1CC1)N1CCC(c2nn(-c3ccccc3)c(=O)[nH]2)CC1 | 0 | 0 | 0 | 0
COc1ccccc1-n1c(=O)c(C(=O)Nc2ccc(F)cc2)nc2cccnc21 | 0 | 0 | - | -
CNC(=O)c1cc(C)nc2onc(C3CCN(C(=O)NC(C)C)CC3)c12 | 0 | 0 | - | -
CN(Cc1cccc(CCN)c1)Cc1cccc2ncccc12 | ? | 45µM | 0 | 0
FC(F)(F)c1ccc2nc([C@H]3CCN(Cc4ccccn4)C3)[nH]c2c1 | ? | 45µM | ? | 0
c1ccc(-c2cnc3n[nH]c(-c4ccccc4)c3n2)cc1 | ? | 100µM | 0 | 0
C[S+](=O)([O-])Nc1cccc(-c2cc(-c3cccnc3)c3cncn3c2)c1 | ? | ? | 0 | 0
CCC(C)NC(=O)C(NC(=O)c1ccc(C)cc1)C1CCN(C(=O)CC(C)(C)C)CC1 (centres undefined) | 0 | 0 | 0 | 0
O=C(NCCc1ccccc1)C1CCN(c2cc(C(F)(F)F)ncn2)CC1 | 0 | 0 | 0 | 0
CN(C(=O)c1ccc(F)cc1)C1CCCc2ccccc21 (centres undefined) | ? | 100µM | ? | 0
